Each structure is given as a SMILES string. The whole screen tested about 300,000 compounds, of which about 2,400 (0.8%) were called active. What follows is part of a selection rich in actives, with near analogues and random picks from the rest. Values without a mark were called inactive.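 How the source made its calls: active means Every replicate reaches about 75%, or at least half do and their mean reaches it too (limit read from the data); inconclusive means At least half of replicates reach the limit but their mean does not; inactive means Under half of replicates reach the limit.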

The assay in a line: inhibitors of cytokine-induced beta cell apoptosis, primary screen, luminescence (AID 435005).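 Further: 0% = cytokine-treated negative control wells and 100% = positive control rescue; higher means more ATP so stronger rescue from cytokine killing.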 The conditions noted are these: INS-1E cytokine-induced death, ATP luminescence, 48 h; active compounds read high; percent of positive-control rescue, neutral wells zero; concentration not given here.
For the compound `O=C(Nc1cn(-c2ccccc2)nc1-c1ccccc1)c1ccccc1`, the protection from apoptosis was 2.47%.

As for `C/C(=N\NS(=O)(=O)c1ccccc1)c1c(O)cc(C)oc1=O`, the protection from apoptosis is -4%. As to `CCCCCCc1cc2cc(-c3nnc(-c4ccccc4)o3)c(=O)oc2cc1O`, the protection from apoptosis was 119% (active).

`Cc1ccc(OCc2cc(C(=O)N(C)CCc3ccccc3)no2)cc1C`: the protection from apoptosis is -0.126%. As for `N#Cc1cccc(Nc2c3c(nc4ccccc24)CCCC3)c1`, the protection from apoptosis was 10.5%.

Regarding `CCOc1ccc(-n2c(O)c(/C=N/Nc3nc(C)cc(C)n3)c3ccccc3c2=O)cc1`, the protection from apoptosis is 83.2% (active).

On to `c1ccc(CN2CCC(N=C3NN=C(c4ccc5c(c4)OCCO5)CS3)CC2)cc1`, for which the protection from apoptosis is -0.528%. Then `Cc1ccc(OCCCn2c(=O)oc3ccccc32)cc1`, with 1.16%; and `CC1O[C@H](OC2C(COC3OC(CO)C(O)[C@H](O)C3O)OC(OC3CC[C@]4(C)C(CC[C@@]5(C)[C@@H]4C=C[C@]46OC[C@@]7(CCC(C)(C)C[C@H]74)C(O)C[C@@]56C)C3(C)C)C(O)C2O)C(O)C(O)C1O` (some centres not stated), with -6.92%; and `CCn1c(=O)c([N+](=O)[O-])c(NCc2ccc3c(c2)OCO3)c2ccccc21`, with 1.81%.

Take `Cc1[nH]n(-c2ccc([N+](=O)[O-])cc2)c(=O)c1C=NCCN1CCN(C(=O)c2ccccc2F)CC1`: the protection from apoptosis was 48.6%.

With `COCCCNC(=O)CC1C[C@H](C(=O)N2CCCCC2)[C@@]2(CCc3ccccc3)c3[nH]c4ccccc4c3CCN2C1=O` (some centres not stated), the protection from apoptosis is -3.93%.

Turning to `O=C(N/N=C/c1ccc(OC(=O)c2ccccc2Cl)cc1)c1ccc(O)cc1`, the protection from apoptosis is -1.66%. The same measure for `CC(OC(=O)c1ccc([N+](=O)[O-])cc1)C(=O)NCC1CCCCC1` (configuration not stated): -1.81%; for `CCn1nc(C(=O)NNS(=O)(=O)c2cc(/C=C/C(=O)O)cc(OC)c2OC)c2ccccc2c1=O`: 0.598%. Turning to `CN(CC(=O)Nc1ccc(OC(F)F)cc1)S(=O)(=O)/C=C/c1ccccc1`, the protection from apoptosis was -0.758%. The same measure for `O=C(NCCOc1cccnc1)c1ccc(OC2CCN(Cc3ccccn3)CC2)cc1`: 120% (active); for `O=C(Nc1nnc(-c2ccccc2)o1)c1cccc(S(=O)(=O)N2CCOCC2)c1`: 5.19%; for `COc1cc(OC)cc(C(=O)NNC(=O)Cc2cccs2)c1`: -2.67%. In the case of `COc1ccc(S(=O)(=O)N2CCCCC2)cc1NC(=O)COc1ccccc1`, the protection from apoptosis is 3.1%.

`c1ccc(NCc2cccc3ccccc23)nc1`: the protection from apoptosis is -6.69%.

On to `COc1cccc(/C=N/NC(=O)c2[nH]nc3c2CCc2ccccc2-3)c1O`, for which the protection from apoptosis was 82.2% (active). As to `COc1ccc(S(=O)(=O)N2CCOCC2)cc1NC(=O)CSc1nnc(NC2CC2)s1`, the protection from apoptosis was 0.467%.

As to `Cc1occc(=O)c1OCc1ccc(F)cc1`, the protection from apoptosis is -6.87%.

For the compound `COc1cc(NS(=O)(=O)c2ccc(NC(C)=O)cc2)cc(OC)c1`, the protection from apoptosis is 25.4%. As to `Cc1ccc(C)c(S(=O)(=O)N2CCN(C(=O)Nc3ccccc3)CC2)c1`, the protection from apoptosis is -4.43%. Take `COc1ccc(NC(=O)/C(Cl)=C(/Cl)S(=O)Cc2ccc(C)cc2)cn1` (configuration not stated): the protection from apoptosis is 106% (active). With `COc1ccc(S(=O)(=O)N2CCCCCC2)cc1NC(=O)Cc1ccc(OC)c(OC)c1`, the protection from apoptosis was -0.791%. As to `Cc1ccc(S(=O)(=O)N(C)C)cc1NC(=O)CN1c2cccc3cccc(c23)S1(=O)=O`, the protection from apoptosis was -0.228%.

For the compound `CCCc1ccc(-c2csc(NC(=O)Cc3cccs3)n2)cc1`, the protection from apoptosis is 6.06%. As to `COc1ccc(CCNc2cc(N3CCN(C(=O)c4ccccc4OC)CC3)ccc2[N+](=O)[O-])cc1OC`, the protection from apoptosis is 85.3% (active). Then `S=c1[nH]nc(-c2cc(-c3ccccc3)n[nH]2)n1/N=C/c1c2ccccc2cc2ccccc12`, with 10.1%; and `CC(=O)c1c(C)oc2ccc(NS(=O)(=O)c3ccc(C(=O)O)cc3)cc12`, with -1.56%. `CC(C)n1cnc2c(NCc3ccccc3)cc(OCC3CCN(C)CC3)cc21`: the protection from apoptosis is -8.55%.

`CCOC(=O)c1ccc(NC(=O)c2cccnc2)cc1`: the protection from apoptosis is 112% (active). The same measure for `COc1cc(/C=C/C(=O)OCC(=O)c2ccccc2)cc(OC)c1OC`: -3.69%. Turning to `O=C(COC(=O)Cc1ccc([N+](=O)[O-])cc1)NC1CCCCCC1`, the protection from apoptosis was -5.89%. On to `Cc1nc(C)c(-c2csc(NCCc3ccccc3)n2)s1`, for which the protection from apoptosis is 78.4% (active). Regarding `COc1ccc(-c2nc3cnccn3c2NC2CCCCC2)cc1-c1cccc(Cl)c1`, the protection from apoptosis is -8.81%. Then `CCOC(=O)COc1ccc([N+](=O)[O-])cc1`, with -8.02%. Then `O=C(COC(=O)c1ccccn1)NNC(=O)c1ccc(Br)cc1`, with -13.1%. Then `Cc1ccc(C)c(S(=O)(=O)N2CCN(c3ncnc4sccc34)CC2)c1`, with 112% (active); and `COc1cc2nc(Cl)nc(NCCO)c2cc1OC`, with -1.61%; and `COc1ccc2cc1Oc1ccc(cc1)C[C@H]1c3cc(c(OC)cc3CCN1C)Oc1c(O)c(OC)cc3c1[C@H](C2)N(C)CC3`, with 98.5% (active). As for `Cc1nnc(N/N=C/c2ccccn2)[nH]c1=O`, the protection from apoptosis is 109% (active).

With `O=C(C[C@H]1C/C=C\C[C@@H](NC(=O)OCC2c3ccccc3-c3ccccc32)C(=O)O[C@@H](c2ccccc2)CNC1=O)N[C@H](CO)Cc1ccccc1`, the protection from apoptosis is 54.4%. With `O=C(CSc1nnc(N2CCOCC2)n1-c1cccc(F)c1)N1CCN(c2ccccn2)CC1`, the protection from apoptosis was -0.686%.

As for `O=C(Nc1cccc(S(=O)(=O)NC2=NCCC2)c1)c1ccc(F)cc1F`, the protection from apoptosis was -5.38%. Regarding `COc1ccc(S(=O)(=O)N(C)C[C@@H]2Oc3ccc(NS(=O)(=O)c4cn(C)cn4)cc3C(=O)N([C@@H](C)CO)C[C@@H]2C)cc1`, the protection from apoptosis was -2.08%. On to `O=C(N/N=C/c1ccc([N+](=O)[O-])o1)c1cn(-c2ccccc2)nc1-c1ccc(F)cc1`, for which the protection from apoptosis is -1.79%. The same measure for `Cc1ccccc1NCC(=O)N/N=C\c1ccc([N+](=O)[O-])s1`: 3.12%.

For `CC(Sc1ccccc1F)C(=O)Nc1cccc(S(=O)(=O)N2CCOCC2)c1` (configuration not stated), the protection from apoptosis is -3.25%. The same measure for `Cc1ccc(NC(=O)/C(=C/c2ccc([N+](=O)[O-])cc2)NC(=O)c2ccccc2)cc1`: -0.596%; for `CCn1nc(C(=O)Nc2ccc(N3CCOCC3)cc2)c2ccccc2c1=O`: -0.317%.

For `COc1ccc(C(CCNCc2ccccc2F)c2ccc(F)cc2)cc1` (configuration not stated), the protection from apoptosis is 1.89%. Then `Cc1cc(C)n(-c2c(F)c(F)c(COC(=O)c3ccccc3)c(F)c2F)n1`, with 3.67%; and `CCOc1ccccc1C1CC(c2ccccc2)Nc2nc(N)nn21` (configuration not stated), with 2.14%; and `CCOc1cc(N2CCOCC2)c(OCC)cc1NC(=O)COc1cccc2cccnc12`, with 102% (active). Consider `C[C@@H]1CN([C@@H](C)CO)C(=O)c2cccc(NS(=O)(=O)c3ccc(F)cc3)c2O[C@H]1CN(C)C(=O)NC1CCCCC1`, for which the protection from apoptosis was -0.297%. Consider `CC(=O)NCC(=O)NC1CCCc2c1cnn2-c1ccccc1F` (configuration not stated), for which the protection from apoptosis was -7.28%. The same measure for `Cc1cccc(C(=O)NNC(=O)c2cccc([N+](=O)[O-])c2)c1`: -5.35%; for `Cc1ccc(Oc2nc(-c3ccccn3)nc3ccccc23)cc1`: 101% (active). For `Cc1ccc(CNC(=O)COc2ccc(S(=O)(=O)NC(C)C)cc2)cc1`, the protection from apoptosis was -8.98%.

Take `C/C(N)=C(/C#N)C(=O)COC(=O)c1cc(-c2cccc(Br)c2)nc2ccccc12`: the protection from apoptosis was -5.26%. For `COc1ccc(Cc2nc(-c3ccccn3)no2)cc1OC`, the protection from apoptosis is 4.66%. For the compound `COc1ccc(C)cc1S(=O)(=O)N1CCN(S(=O)(=O)c2cc(C(=O)O)ccc2C)CC1`, the protection from apoptosis is -3.1%.

For `CN(Cc1ccc(F)cc1)C(=O)CN1C(=O)c2ccccc2S1(=O)=O`, the protection from apoptosis was -4.27%.

As for `COc1ccccc1/C=N\Nc1cc(C)nc(-n2nc(C)cc2C)n1`, the protection from apoptosis is 85.5% (active). For the compound `COc1ccc(S(=O)(=O)N2CCN(CC(=O)N3CCOCC3)CC2)cc1OC`, the protection from apoptosis was -2.22%. The same measure for `COc1ccc(/C=N/Nc2nc3ccccc3c(=O)[nH]2)cc1`: 12%. For the compound `O=c1c([N+](=O)[O-])cc(C(F)(F)F)cn1Cc1cccc(Cl)c1`, the protection from apoptosis was -7.45%.

Regarding `Cc1ccc2c(c1)NC(=O)[C@@]1(C)[C@@H](c3ccccc3)[C@H]3COc4ccc(Cl)cc4[C@@H]3N1C2=O`, the protection from apoptosis was -5.63%.

Regarding `COc1cc(NC(=O)COC(=O)c2cc(S(=O)(=O)N3CCOCC3)ccc2F)cc(OC)c1`, the protection from apoptosis is -2.85%.

As to `COc1cc(C(=O)OCc2cc(=O)n3ccsc3n2)ccc1OC(C)C`, the protection from apoptosis is -0.396%. For the compound `Oc1ccc(Br)cc1/C=N/Nc1ccccn1`, the protection from apoptosis was 133% (active). Turning to `NC(=O)CSc1c[nH]c2ccccc12`, the protection from apoptosis is 0.633%.

Consider `COc1ccc(N(C(=O)c2cccnc2)S(=O)(=O)c2ccc(OC)c(OC)c2)cc1`, for which the protection from apoptosis was -3.31%. `Oc1ccc(/C=N/Nc2nc(-c3ccccc3F)nc3ccccc23)c(O)c1`: the protection from apoptosis was 91.3% (active).

Turning to `COC(=O)[C@]1(Cc2ccccc2)N[C@H](CN(C)S(=O)(=O)c2ccc(OC(F)(F)F)cc2)[C@@H]2C(=O)N(C)C(=O)[C@@H]21`, the protection from apoptosis is -3.66%.

For the compound `COc1ccc(-c2csc(NC(=O)COC(=O)Cc3ccc(Cl)cc3Cl)n2)cc1`, the protection from apoptosis is 2.13%. For the compound `Cc1cccc(NC(=O)c2ccc(S(=O)(=O)N(C)c3ccccc3)cc2)n1`, the protection from apoptosis was -7.09%. As for `O=C(Nc1cccc(S(=O)(=O)N2CCCCC2)c1)c1cncc(Br)c1`, the protection from apoptosis was -1.23%. The same measure for `O=C(N[C@@H]1C/C=C\C[C@@H](CC(=O)N(CCO)Cc2ccccc2)C(=O)N[C@H](Cc2ccccc2)COC1=O)OCC1c2ccccc2-c2ccccc21`: 50.5%; for `Cc1nc2ccc(NC(=O)c3cccc(S(=O)(=O)N4CCOCC4)c3)cc2s1`: -1.06%. The same measure for `COc1cnc(-c2ccccn2)nc1Oc1ccc(C(C)(C)C)cc1`: 97.3% (active); for `COc1ccccc1C(=O)OCC(=O)Nc1cccc(S(=O)(=O)NC2=NCCCCC2)c1`: -2.64%; for `C[C@@H]1CN([C@@H](C)CO)C(=O)c2cc(NC(=O)C3CC3)ccc2O[C@H]1CN(C)C`: 0.593%.
